From PubChem BioAssay
Shown are actives, neighbours in structure and some others; about 3.5% of the full set was active somewhere.
TEAD-YAP inh: TEAD-YAP interaction inhibition, primary screen, TEAD-YAP interaction inhibitor project, luminescence, HEK-TIYL cells | TEAD-Gal4/YAP UAS-luciferase luminescence | inhibition, % at 9.12 µM | 640,000 tested, 1.4% active | AID 1259422, 2018; in the data active = inhibition above about 32%;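 also: 0% = median of test compound wells and 100% = reference inhibitor wells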
MITF inh: MITF inhibitors, primary screen, biochemical, AlphaScreen, human. AlphaScreen MITF homodimerization, bead proximity signal. inhibition, % at 2.6 µM. 650,000 tested, 0.91% active. Microphthalmia-associated transcription factor (Homo sapiens), O75030; in the data active = inhibition above about 50%;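 also: 0% = vehicle wells with protein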
GPR151 ag: activators of human GPR151, primary screen, cell-based, PathHunter beta-arrestin, luminescence; G-protein coupled receptor 151 (Homo sapiens), Q8TDV0; PathHunter beta-arrestin GPR151 cells; activation, % at 11.2 µM; 650,000 tested, 1% active; AID 1508602, 2020; in the data active = activation above about 4.9%;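 also: 0% = median of compound wells and 100% = cells with positive control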
FBW7 activator: FBW7 E3 ligase activators, primary screen, biochemical, AlphaScreen, human; F-box/WD repeat-containing protein 7 (Homo sapiens), Q969H0; AlphaScreen FBW7–phospho-cyclin E peptide binding, activator screen; normalized activity (activation), % at 26.1 µM; 650,000 tested, 0.13% active; AID 1259310, 2017; in the data active = normalized activity above about 1.9%;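 also: purified mutant Fbw7 with reduced substrate affinity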
GPR151 confirm: GPR151 activators, triplicate retest, confirmation, cell-based, PathHunter beta-arrestin, luminescence | GPR151 PathHunter beta-arrestin cells, 90 min; % of EA-reagent control over plate median | activation, % at 11.2 µM | AID 1508609, 2020 | 6,700 tested, under 10 active | shares compounds with GPR151 ag;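 active = mean percent activation across replicates above the confirmation screen cutoff of 4.91%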
GPR119 counter: GPR119 activators in beta-arrestin cells, counter-screen for GPR151 activator project, cell-based, PathHunter beta-arrestin, luminescence, triplicate | shares compounds with GPR151 ag | 90 min; 0 = compound-well median, 100 = enzyme-acceptor control | activation, % at 11.2 µM | 6,700 tested, 0.3% active | AID 1508611, 2020;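 active = mean percent activation in the counterscreen above 29.09%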;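 also: counterscreen on off-target GPR119 to flag nonselective hits from the GPR151 activator screen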
Target sequence (Q8TDV5 whole entry, looked up): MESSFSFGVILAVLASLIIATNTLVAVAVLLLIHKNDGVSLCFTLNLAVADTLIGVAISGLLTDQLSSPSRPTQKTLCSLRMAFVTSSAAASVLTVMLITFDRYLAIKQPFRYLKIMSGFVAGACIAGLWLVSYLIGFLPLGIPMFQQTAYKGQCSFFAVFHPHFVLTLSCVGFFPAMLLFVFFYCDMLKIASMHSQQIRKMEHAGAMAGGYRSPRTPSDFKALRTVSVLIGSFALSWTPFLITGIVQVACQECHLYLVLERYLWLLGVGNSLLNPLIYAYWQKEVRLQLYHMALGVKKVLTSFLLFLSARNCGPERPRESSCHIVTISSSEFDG
* marks the source's active call; other numbers are inactive results.

How did COc1cccc(CCNC(=O)C2CC23CCN(CC(C)(C)C)CC3)c1 (centres undefined) do in these assays?
TEAD-YAP inh: -7.6; MITF inh: -6.5; GPR151 ag: -1.4; FBW7 activator: -0.1

Results for CCC(C)C(NS(=O)(=O)c1ccc(C)cc1)C(=O)NCC1CCCO1 (centres undefined) ?
TEAD-YAP inh: -12.9; MITF inh: 1.7; GPR151 ag: -0.2; FBW7 activator: 0.0

What do the screens show for `CC(=O)N1CCc2cc(Br)cc(S(=O)(=O)NC3CCCc4ccccc43)c21` (centres undefined)?
TEAD-YAP inh: -10.7; MITF inh: 13.2; GPR151 ag: 5.1*; FBW7 activator: 0.2; GPR151 confirm: 0.1; GPR119 counter: 10.8

What do the screens show for `Cc1ccccc1CN1CCC(N2CCC(C(=O)NCC3CCCO3)CC2)CC1` (centres undefined)?
TEAD-YAP inh: 9.5; MITF inh: 6.1; GPR151 ag: 8.4*; FBW7 activator: 0.0; GPR151 confirm: 0.5; GPR119 counter: 18.3

How did CCC(=O)N1C(=O)CC(C)N(C(=O)CC)c2ccccc21 (centres undefined) do in these assays?
TEAD-YAP inh: 0.7; MITF inh: -6.8; GPR151 ag: 5.9*; FBW7 activator: 0.1; GPR151 confirm: -0.1; GPR119 counter: -0.7

Results for CCOC(=O)C1=NN(C(=O)Cc2ccccc2)C(O)(C(C)(C)C)C1 (centres undefined) ?
TEAD-YAP inh: 12.9; MITF inh: -5.8; GPR151 ag: 0.1; FBW7 activator: 0.3

What do the screens show for `O=[N+]([O-])c1cc(S(=O)(=O)N2CCOCC2)ccc1NN=C1C2CC3CC(C2)CC1C3`?
TEAD-YAP inh: -3.2; MITF inh: 2.0; GPR151 ag: 5.0*; FBW7 activator: 0.0; GPR151 confirm: 0.9; GPR119 counter: 1.7

How did COc1ccc(Cl)cc1NC(=O)CN(c1cccc(Cl)c1)S(C)(=O)=O do in these assays?
TEAD-YAP inh: 10.6; MITF inh: -9.2; GPR151 ag: 6.8*; FBW7 activator: 0.1; GPR151 confirm: -1.0; GPR119 counter: 7.3

What do the screens show for `O=C(N/N=C/c1ccccc1O)c1ccc(Cl)cc1Cl`?
TEAD-YAP inh: -36.4; MITF inh: 21.2; GPR151 ag: 5.1*; FBW7 activator: -0.3; GPR151 confirm: 0.2; GPR119 counter: 2.7

How did COC(=O)c1ccc2nc(-c3cccc(F)c3)c(-c3cccc(F)c3)nc2c1 do in these assays?
TEAD-YAP inh: -6.3; MITF inh: 0.8; GPR151 ag: 0.5; FBW7 activator: 0.0

Results for O=C(O)C1C2C=CC(C2)C1C(=O)N1CCN(c2ccc(F)cc2)CC1 (centres undefined) ?
TEAD-YAP inh: 11.3; MITF inh: 7.6; GPR151 ag: -0.7; FBW7 activator: 0.0

Results for COc1cc(CNC2CCCC2)ccc1OCC(=O)NC(C)(C)C ?
TEAD-YAP inh: 4.4; MITF inh: 2.3; GPR151 ag: -1.6; FBW7 activator: 0.0

What do the screens show for `O=c1c(-c2ccccc2)[n+]([O-])c2ccccc2n1OCc1ccccc1[N+](=O)[O-]`?
TEAD-YAP inh: 7.8; MITF inh: 11.9; GPR151 ag: 6.0*; FBW7 activator: 0.1; GPR151 confirm: 1.5; GPR119 counter: 6.2

Results for O=[N+]([O-])c1cc(S(=O)(=O)N2CCOCC2)ccc1Sc1nc2ccccc2s1 ?
TEAD-YAP inh: -0.1; MITF inh: 12.2; GPR151 ag: 2.3; FBW7 activator: -0.3

What do the screens show for `CC1(C)CC2CC(C)(CN2c2nc(N)c(C#N)c(CC#N)c2C#N)C1` (centres undefined)?
TEAD-YAP inh: -7.0; MITF inh: 4.0; GPR151 ag: -2.3; FBW7 activator: 0.3

How did CC(Oc1ccc(Br)cc1)C(=O)Nc1ccc(C(N)=O)cc1 (centres undefined) do in these assays?
TEAD-YAP inh: 8.3; MITF inh: -7.4; GPR151 ag: 5.7*; FBW7 activator: -0.3; GPR151 confirm: -0.2; GPR119 counter: -2.0

Results for CCc1ccc(-c2cc(C(=O)N3CCN(C/C=C/c4ccccc4)CC3)c3ccccc3n2)cc1 ?
TEAD-YAP inh: 47.0*; MITF inh: 2.4; GPR151 ag: 5.3*; FBW7 activator: 0.0; GPR151 confirm: 1.3; GPR119 counter: 11.2

Results for Cc1ccccc1-n1c(=O)cc(NCCCn2ccnc2)[nH]c1=O ?
TEAD-YAP inh: 0.2; MITF inh: 8.5; GPR151 ag: 13.6*; FBW7 activator: -0.3; GPR151 confirm: 0.6; GPR119 counter: 3.5

What do the screens show for `NS(=O)(=O)c1ccc(NC(=O)COc2ncnc3scc(-c4ccccc4)c23)cc1`?
TEAD-YAP inh: -4.3; MITF inh: -11.9; GPR151 ag: 5.5*; FBW7 activator: 0.0; GPR151 confirm: -1.1; GPR119 counter: 1.5

How did CC(C)(C)CN1CCNC(=O)C1CC(=O)NCCCOc1cccnc1 (centres undefined) do in these assays?
TEAD-YAP inh: -4.1; MITF inh: -2.1; GPR151 ag: 1.2; FBW7 activator: 0.1

Results for CC1CCCCC1NC(=O)CCNS(=O)(=O)c1ccc2[nH]c(=O)ccc2c1 (centres undefined) ?
TEAD-YAP inh: -4.8; MITF inh: 4.7; GPR151 ag: -0.7; FBW7 activator: -0.3

What do the screens show for `CN(C)CCN(C(=O)c1c(F)cccc1F)c1nc2ccccc2s1`?
TEAD-YAP inh: -13.2; MITF inh: 5.8; GPR151 ag: -0.9; FBW7 activator: -0.1

How did CC12CC3CC(C1)CC(NC(=O)c1ccc(Cl)cc1Cl)(C3)C2 do in these assays?
TEAD-YAP inh: -9.0; MITF inh: 6.2; GPR151 ag: 5.0*; FBW7 activator: 0.0; GPR151 confirm: -0.1; GPR119 counter: -4.9

Results for CN(C)/C(CBr)=C1/N=C(c2ccccc2)OC1=O ?
TEAD-YAP inh: -0.9; MITF inh: -3.1; GPR151 ag: -0.2; FBW7 activator: 0.0

What do the screens show for `CNC(=O)c1c(NC(=O)COc2cccc(C)c2C)sc2c1CCCC2`?
TEAD-YAP inh: -6.9; MITF inh: 0.2; GPR151 ag: 5.2*; FBW7 activator: -0.1; GPR151 confirm: 0.1; GPR119 counter: 0.7

How did COC(=O)c1cc(S(=O)(=O)Nc2ccc(Br)c(C)c2)cn1C do in these assays?
TEAD-YAP inh: -4.2; MITF inh: 3.2; GPR151 ag: -0.1; FBW7 activator: 0.0

Results for Cc1cccc(NC(=O)CCC2CCN(C(=O)Cc3ccsc3)CC2)c1 ?
TEAD-YAP inh: -6.7; MITF inh: 15.7; GPR151 ag: 5.2*; FBW7 activator: 0.0; GPR151 confirm: -0.1; GPR119 counter: 0.8

How did Cc1ccc2nc(-c3cc(N)ccc3O)oc2c1 do in these assays?
TEAD-YAP inh: -21.8; MITF inh: 5.5; GPR151 ag: -1.8; FBW7 activator: -0.1
